# HT1080 IDH1KD tx: qHTS for induction of synthetic lethality in tumor cells producing 2HG: qHTS for the HT-1080-IDH1KD cell line; 2% of 360,000 active; HT-1080 IDH1 knockdown viability, ATP luminescence, 48 h; Potency, µM (top dose mostly 46.1 µM), for the others: at the top dose activity, negative = toxicity, most hits filed as cytotoxic; AID 686971, 2013;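 note: 0% = DMSO wells and -100% = cell-free medium wells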
#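 Using the IDH1-knockdown HT-1080 line run in the same batch and compound series as the NT line, viability after 48 h at 37 °C was determined by CellTiter-Glo luminescence and expressed as % activity.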
# DT40 TDP1 CPT: qHTS for Inhibitors of human tyrosyl-DNA phosphodiesterase 1 (TDP1): qHTS in cells in presence of CPT. chicken DT40 Tdp1-/-;hTDP1 cells + 20 nM CPT, ATP luminescence, 48 h. Potency, µM (titrated, usually from 46.2 µM), without a hit: top-dose activity change, negative = growth inhibition, hits mostly inhibitors. 12% of 420,000 active. AID 686979, 2013; note: nearly all actives have a fitted effect of over 55% in size
#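 Chicken DT40 Tdp1-/- cells complemented with human TDP1, 400 cells/well, exposed to compounds plus 20 nM camptothecin for at least 48 h at 37 C; viability read as ATP content by CellTiter-Glo luminescence.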
# HT1080NT lethal: qHTS for induction of synthetic lethality in tumor cells producing 2HG: qHTS for the HT-1080-NT fibrosarcoma cell line; 1.6% of 360,000 active; HT-1080-NT fibrosarcoma viability, CellTiter-Glo ATP luminescence, 48 h; Potency, µM (highest dose often 46.1 µM), for the others: at the top dose activity, negative = less viability, most hits filed as cytotoxic;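 note: NT is the 2HG producing partner of a matched IDH1 knockdown line; 0% = DMSO-treated cells and -100% = media-only wells without cells; nearly all actives have a fitted effect of over 55% in size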
#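 Luminescent CellTiter-Glo readout after 48 hours of compound exposure at 37 degrees C defined viability of HT-1080-NT cells. Activity was normalized to DMSO wells and cell-free media wells; concentration-response curves were fitted and assigned curve classes.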
# DT40 TDP1 no CPT: qHTS for Inhibitors of human tyrosyl-DNA phosphodiesterase 1 (TDP1): qHTS in cells in absence of CPT; DT40 Tdp1-/- hTDP1 cells, no CPT, ATP luminescence, 48 h; Potency, µM (top dose mostly 46.2 µM), without a hit: top-dose activity change, negative = growth inhibition, actives largely listed as inhibitors; 15% of 420,000 active; AID 686978, 2013; note: nearly all actives have a fitted effect of over 55% in size
#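 Readout: luminescence from CellTiter-Glo after 30 min in the dark at RT. Cells: DT40 Tdp1-/- with stable hTDP1, 400/well. Exposure: compounds alone, ≥48 hr, 37 °C.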
# KB-V1 cytotox: qHTS assay for MDR1-selective chemotherapeutics: Primary screen using the drug-selected MDR subline cells KB-V1; KB-V1 MDR cells viability, CellTiter-Glo, 72 h; Potency, µM (titrated, usually from 46.1 µM), hits mostly cytotoxic; 3.4% of 400,000 active; AID 1347076, 2019; note: nearly all actives have a fitted effect of over 60% in size
#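 Cytotoxicity via CellTiter-Glo luminescence after 72 h compound exposure at 37 degrees C. Cells: drug-selected KB-V1 line, DMEM phenol-red free plus 10% FBS. Compounds tested at multiple concentrations; normalized data fitted to concentration-effect curves.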
# KB-3-1 cytotox: qHTS assay for MDR1-selective chemotherapeutics: Primary screen using the parental adenocarcinoma cell KB-3-1. KB-3-1 viability, CellTiter-Glo ATP luminescence, 72 h. Potency, µM (series often up to 46.1 µM), usual class: cytotoxic. 1.4% of 400,000 active; note: nearly all actives have a fitted effect of over 60% in size
#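 Cytotoxicity measured as CellTiter-Glo luminescence after 72 h at 37 C. Compound titrations were pinned onto drug-naive KB-3-1 parental adenocarcinoma cells grown in DMEM with 10% FBS, and normalized data fitted to concentration-response curves.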
# An asterisk follows results filed as active; i = inactive; u = inconclusive; x = no result given. Rows were chosen to be rich in hits. Some 19% of all compounds tested hit in one or more screens of this group. Calls come from the whole dose curve; as a rule, active = well fitted curve in the direction sought with a large enough effect; inconclusive = small, poorly fitted or top-dose-only effect, or another doubt; inactive = no such curve, though single readings can be large; an effect the other way counts as inactive or inconclusive. Unless noted, % is set by controls: 0 for no effect and ±100 for the full control effect; potency is the fitted concentration of half-maximal effect.
SMILES,HT1080 IDH1KD tx,DT40 TDP1 CPT,HT1080NT lethal,DT40 TDP1 no CPT,KB-V1 cytotox,KB-3-1 cytotox
O=C1C2=C(Nc3ccccc3SC2c2ccccc2C(F)(F)F)c2ccccc21 (configuration not stated),x,5.8µM*,x,3.26µM*,u,i
CCOc1ccc(Nc2cc(C(=O)NCc3ccccc3Cl)c3ccccc3n2)cc1,x,10.3µM*,x,u,i,i
OCCC1CN(Cc2cnc(-c3ccc(Cl)cc3)nc2)CCN1C1CCCC1 (configuration not stated),u,23.1µM*,u,14.6µM*,i,i
COc1cccc(C(=O)Nc2cccc(NC(=O)c3ccccc3Cl)c2)c1,-13.8%,u,-10.7%,u,i,i
CCc1ccc(OCC(=O)N/N=C(\C)c2ccc(OC(F)F)cc2)cc1,-1.2%,1.6%,21.3%,-27.0%,i,i
CCN(Cc1ccccc1)C(=O)/C=C/c1ccccc1[N+](=O)[O-],-1.3%,16.4µM*,-0.3%,u,i,i
CN1CCCN(C(=O)c2cc(-c3cccc4ccccc34)nc3ccccc23)CC1,-13.4%,16.4µM*,-0.3%,20.6µM*,i,i
Nc1nc2n(n1)C(c1ccccc1Cl)CC(c1ccc(F)cc1)N2 (configuration not stated),-12.3%,16.4µM*,-4.4%,u,u,i
CN(C)C(=O)c1ccc(-n2cccn2)nc1,28.3%,14.1%,19.1%,-2.8%,i,i
Cc1cc(-c2nc3ncccc3o2)ccc1NC(=O)COc1ccc(C(C)(C)C)cc1,x,18.4µM*,x,16.4µM*,i,i
Nc1nc(SCc2ccccc2Cl)c2ncn(C3OC(CO)C(O)C3O)c2n1 (configuration not stated),0.1%,-8.5%,2.9%,-28.6%,i,i
Cc1ccc(-c2nnc(Nc3cccc(Br)c3)c3ccccc23)cc1S(=O)(=O)N1CCN(C)CC1,x,13µM*,x,18.4µM*,i,i
COCCNc1oc(/C=C/c2ccc(F)cc2)nc1C#N,x,4.1%,x,-23.1%,x,x
COC(=O)/C(=C1/Oc2ccc(C(C)(C)C)cc2S1)C(F)(F)F,u,-3.0%,30.7%,22.4%,u,i
O=C(COc1ccccc1)N[C@@H]1c2ccccc2CC[C@@H]1OCc1ccccc1,-1.5%,u,-2.4%,-18.2%,i,i
Cc1cccc(CS(=O)(=O)Cc2ccc(C(=O)NCc3ccc(F)cc3)o2)c1,x,20.6µM*,x,u,i,i
Cc1cccc2cc(CN(Cc3ccco3)C(c3nnnn3CCc3ccccc3)C(C)C)c(=O)[nH]c12 (configuration not stated),-2.6%,u,-1.7%,14.6µM*,i,u
COc1cc(C(=O)NCc2ccc(C)cc2)ccc1OC(F)F,-5.0%,-18.5%,3.3%,-19.8%,23.1µM*,i
COc1ccccc1CNC(=O)CCn1c(=O)c2ccccc2n(CC(=O)Nc2cc(Cl)ccc2C)c1=O,x,-28.0%,x,u,i,i
COc1ccc(CCNC(=O)Cn2cccc2C(=O)c2ccccc2)cc1OC,17.3%,20.0%,-2.3%,-19.8%,u,i
NCc1csc(NC(=O)Nc2cccc(Cl)c2)n1,-3.4%,u,-2.7%,u,i,i

# Compound activity as filed in PubChem.
